BRCA1 expr act – qHTS Assay to Identify Small Molecule Activators of BRCA1 Expression. MCF7-BRCA1-FFLuc reporter, luminescence, 48 h; response scale: scaled: vehicle 0%, 10 µM genistein 100%. Potency, µM (top dose mostly 46.1 µM), inactives show at the highest dose activation, hits mostly activators. hit rate 1.1% among 380,000. AID 624202, 2012; also: potency is read from the fitted curve at half-maximal effect; nearly all actives have a fitted effect of over 80% in size
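MCF7 cells carrying a BRCA1-firefly luciferase reporter (2000 cells/well, phenol-red free MEM) were attached for 2 h at 37 °C, then given compounds for 48 h. Luminescence was read 15 min after luciferase reagent; activity normalized to genistein (10 microM) and DMSO.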
Mito fusion act – qHTS Assay for Small Molecule Inhibitors of Mitochondrial Division or Activators of Mitochondrial Fusion | S. cerevisiae fusion-defective mutant growth rescue, CellTiterGlo 48 h | Potency, µM (doses to about 46.1 µM), inactives show top-dose growth rescue (activation), hits mostly activators | hit rate 0.23% among 320,000; also: potency is read from the fitted curve at half-maximal effect; % of control where 0% means no effect; nearly all actives have a fitted effect of over 45% in size
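S. cerevisiae fusion-defective temperature-sensitive mutants (e.g. fzo1-1, mgm1-5) grown 48 h at 37C in YPEG (ethanol/glycerol non-fermentable) medium with 23 nl compound per well; growth rescue read as CellTiterGlo luminescence.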
IL2 activator – qHTS of IL-2 Activators; activation, % (series mostly up to about 46 µM); IL-2 activation reporter assay, cell-based qHTS; stimulated with anti-CD3/CD4/CD28 beads; in transgenic mouse T cells; hit rate 0.065% among 360,000; in the data active = activation above about 50%; inconclusive = mostly about 30% to 49%; also: 0% is about no effect
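Unstimulated transgenic mouse T cells, 750 per well, received compound and, after 60 minutes, anti-CD3/anti-CD4 bead plus anti-CD28 stimulation. EGFP and DsRed were quantified after 18 hours.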
p53 reactivation – qHTS assay for re-activators of p53 using a Luc reporter | H1299 p53-A138V BP100-luciferase reporter, luminescence, 24 h | Potency, µM (top dose mostly 92.2 µM), for inactives: at the top dose activity change, positive = activation, hits mostly activators | hit rate 0.063% among 320,000; also: potency is read from the fitted curve at half-maximal effect; % of control where 0% means no effect; nearly all actives have a fitted effect of over 45% in size
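p53-null H1299 cells stably carrying temperature-sensitive p53-A138V and a BP100-luciferase reporter were pinned with compounds (4-point, 1:5 series) and held 24 hrs at 37 deg C. Luminescence was read 10 min after detection reagent.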
TCR act – Activators of T cell receptors: qHTS campaign; Potency, µM (doses to about 9.22 µM), for inactives: at the top dose activation of IL-2 secretion, usual class: activators; primary human leukocytes, anti-CD3, IL-2 HTRF, 48 h; 330,000 tested, under 10 active; AID 504894, 2011; also: % of control where 0% means no effect
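Primary human leukocytes receive a-CD3 beads and test compound and are incubated 48 hr. Secreted IL-2 is then assayed by HTRF, measuring 665nm acceptor emission after 320nm excitation of the europium donor.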
Numbers without * were called inactive; ? = inconclusive; / = no result given; ! = a repeat was not active; [ ] = dose if it differs, or a comment. The list is not random: actives were taken first. Their share in the collection is about 1.3%. Unless noted, calls follow the shape of the dose curve; as a rule, active = well fitted curve in the direction sought with a large enough effect; inconclusive = small, poorly fitted or top-dose-only effect, or another doubt; inactive = no such curve, though single readings can be large; an effect the other way counts as inactive or inconclusive.

SMILES	BRCA1 expr act	Mito fusion act	IL2 activator	p53 reactivation	TCR act
Cc1ccc(NC(=O)Nc2ccc3c(c2)OCO3)cc1F	0.89µM*	-5%	1	?	-6%
CCCCOc1ccc(C(=O)Nc2cccc(C)n2)cc1	2.8µM*	-4%	0	?	-3%
CCN(CC)C(=O)Cn1c(=O)n(-c2ccc(Cl)cc2)c(=O)c2c3c(sc21)CCCCC3	14%	/	/	/	/
COc1cccc(-c2ccc(SCc3ccccn3)nn2)c1	5µM*	-6%	0	2%	1%
Clc1ccc(N2CCN(Cc3c[nH]c4ncccc34)CC2)cc1	10%	7.3µM*!	-1	2%	-1%
CN(C)c1ccc(/C=C/c2ncnc3ccccc23)cc1	50%	/	/	/	/
Cn1c2ccccc2c2ncn(CCC3=CCCCC3)c(=O)c21	10µM*	28%	-1	?	-2%
CCOC(=O)c1ccc(OCC2c3cc(OC)c(OC)cc3CCN2C(=O)Cc2ccc(OC)c(OC)c2)cc1 (stereo not given)	0%	/	/	/	/
c1ccc2sc(N3CCOCC3)nc2c1	8.9µM*	-2%	-1	18%	0%
C=CCn1c(NCc2ccccc2O)nc2ccccc21	87%	0%	-1	30%	/
Cc1occc1C(=O)N/N=C/C=C/c1ccccc1	10µM*	14%	-1	20%	8%
O=c1c2ccccc2nnn1CSc1nnc2ccccn12	5.6µM*	-1%	0	?	-37%
CCOC(=O)c1c(C)[nH]c(C(=O)OC(C(=O)N(C)C)c2ccccc2)c1C (stereo not given)	-6%	/	/	/	/
Cc1ccc(C(=O)c2ncc[nH]2)cc1	14µM*	-6%	1	14%	-1%
CCOC(=O)c1cc2ccc3ccccc3c2s1	48%	8%	0	25µM*	-6%[46.1 µM]
O=S(=O)(c1ccc(Cl)cc1)N1CCN(c2nc(-c3ccccc3)nc3ccccc23)CC1	10%	/	/	/	/
COc1ccccc1/C=C/c1cnccn1	-13%	/	/	/	/
Cc1ccc(C(=O)CN2C(=O)C(C)Oc3ccccc32)cc1 (stereo not given)	11µM*	-9%	0	?	-3%
O=C(CSc1nnc(-c2ccncc2)o1)Nc1cccc(F)c1	?	-1%	1	22%	-2%
CC(=O)c1cccc(NC(=O)NCc2ccc3c(c2)OCO3)c1	19%	-2%	0	2%	-262%
COc1ccc(NC(=O)c2cccnn2)cc1	13µM*	11%	-5	17%	1%
COc1ccc(OC)c(/C=C2\SC(N3CCCC(C)C3)=NC2=O)c1 (stereo not given)	-8%	13µM*	-3	3%	7%
COc1cccc(-n2c(CCn3nc(C)c([N+](=O)[O-])c3C)n[nH]c2=S)c1	1%	2%	0	-2%	-1%[46.1 µM]
CCOc1ccc(-c2noc(-c3csc([C@@H]4C[C@H](O)[C@@H](CO)O4)n3)n2)cc1	?	/	0	/	/
Nc1nnc(/C=C/c2cccc([N+](=O)[O-])c2)s1	16µM*	2%	3	24%	1%
SMILES	BRCA1 expr act	Mito fusion act	IL2 activator	p53 reactivation	TCR act
O=C(CNC(=O)C1CCCCC1)OCC(=O)c1ccc(C2CCCCC2)cc1	0%	/	/	/	/
COc1cncc(C#Cc2ccccn2)c1	4.5µM*	/	0	/	/
CC1CCN(C(=O)c2ccc(-c3ccccc3Cl)o2)CC1	?	16µM*	3	?	-4%
CCN(CC)c1ccc(/C=C(\C#N)c2ccccn2)cc1	?	11%	-4	/	5%[46.1 µM]
N#Cc1cccc(S(=O)(=O)N2CCN(c3nc(-c4cccs4)nc4ccccc34)CC2)c1	0%	/	/	/	/
CCn1nccc1C(=O)Nc1ccc(Cl)cc1Cl	10µM*	6%	-2	7%	10%
CCn1cc2nc(SCc3cccc(C(F)(F)F)c3)n(Cc3ccc(C)cc3)c(=O)c2n1	-52%	/	/	/	/
O=C(c1ccco1)n1nc(-c2ccco2)nc1SCc1ccccc1	?	-1%	1	4%	3%
O=C(CCCCn1c(=O)c2ccccc2n(Cc2cccc(F)c2)c1=O)NCc1ccc2c(c1)OCO2	-23%	/	/	/	/
N#C/C(=C\c1ccc(-c2ccccc2)cc1)c1nc(-c2ccco2)cs1	-62%	-2%	79*	10%	-1%[46.1 µM]

Screening results from PubChem.
